The record followed here is PubChem BioAssay (NCATS).

Each structure is given as a SMILES string. Results filed as inconclusive are left out. Entries that show only a call come without a potency. The source made the active and inactive calls. Calls follow the shape of the dose curve; as a rule, active = well fitted inhibition curve with a large enough effect; inconclusive = small, poorly fitted or top-dose-only effect; inactive = flat fitted curve, though single readings scatter. Bridge positions count the residues as written; N and C are the ends. Square brackets hold non-standard residues; d marks the D form. Peptide text beside a SMILES is read from it. * marks the point of attachment. Ileψ(thiazoline)Cys = CC[C@H](C)[C@H](N)C1=N[C@H](C(=O)*)CS1; d(aIle) = CC[C@H](C)[C@@H](N)C(=O)O; dOrn = NCCC[C@@H](N)C(=O)O
Potency is read from the fitted curve at half-maximal effect.

In the first experiment the test system is AA1029. Briefly: qHTS profiling for inhibitors of Plasmodium falciparum proliferation (AID 504749). Also: nearly all actives have a fitted effect of over 60% in size. The settings on record: P. falciparum in erythrocytes, SYBR Green DNA, 72 h; series mostly up to 12.8 µM. The method, boiled down: (§1)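 Fluorescence of SYBR Green-bound parasite DNA, read at 485/535 nm, served as the growth measure. Infected erythrocytes were cultured with compound 72 h; artemisinin (0.29 uM) and DMSO wells defined the normalization range.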
(In qHTS, concentration-response curves come from the screen itself.)
As to `C[C@H](CCC(=O)O)[C@H]1CC[C@@H]2[C@@H]3[C@@H](O)C[C@H]4C[C@@H](O)CC[C@@]4(C)[C@H]3CC[C@@]21C`, the Potency result was “inactive”.

As to `CN(C/C=C\c1ccccc1)Cc1cccc2ccccc12`, the Potency result is “inactive”.

For the molecule `CCN(CCCCOC(=O)c1ccc(OC)c(OC)c1)[C@@H](C)Cc1ccc(OC)cc1`, the Potency entry is “inactive”.

As for `CCC(=O)OCC(=O)[C@@]1(OC(=O)CC)[C@H](C)C[C@@H]2[C@@H]3[C@H]([C@@H](O)C[C@@]21C)[C@]1(C)C=CC(=O)C=C1C[C@@H]3Cl`, the Potency entry was “inactive”.

Take `C[C@H](C(=O)O)c1cccc(Oc2ccccc2)c1`: the Potency result was “inactive”.

As for `CC1(C)[C@@H](OC(=O)CCC(=O)O)CC[C@@]2(C)[C@H]1CC[C@@]1(C)[C@H]2C(=O)C=C2[C@H]3C[C@](C)(C(=O)O)CC[C@]3(C)CC[C@@]21C`, the Potency entry is “inactive”.

In the case of `CCOC(=O)O[C@@H](C)OC(=O)[C@@H]1N2C(=O)[C@@H](NC(=O)[C@@H](N)c3ccccc3)[C@H]2SC1(C)C`, the Potency entry was “inactive”.

For `Cc1ccsc1/C=C\C1=NCCCN1C`, the Potency result was “inactive”.

`C#C[C@]1(O)CC[C@@H]2[C@H]3CCC4=CCCC[C@@H]4[C@@H]3CC[C@@]21C`: the Potency entry is “inactive”.

Regarding `CC[C@H](C)[C@H](N)C1=N[C@H](C(=O)N[C@@H](CC(C)C)C(=O)N[C@@H](CCC(=O)O)C(=O)N[C@@H](C(=O)N[C@H]2CCCCNC(=O)[C@@H](CC(N)=O)NC(=O)[C@@H](CC(=O)O)NC(=O)[C@@H](Cc3cnc[nH]3)NC(=O)[C@@H](Cc3ccccc3)NC(=O)[C@@H]([C@@H](C)CC)NC(=O)[C@@H](CCCN)NC2=O)[C@@H](C)CC)CS1` ({Ileψ(thiazoline)Cys}-LE[d(aIle)]K[dOrn][d(aIle)][dF][dH][dD][dN]; lactam 4-C), the Potency result is “inactive”.

With `O=C(O)COCCN1CCN([C@@H](c2ccccc2)c2ccc(Cl)cc2)CC1`, the Potency entry was “inactive”.

With `CCN(CC)CCOC(=O)[C@@H](Cc1cccc2ccccc12)C[C@@H]1CCCO1`, the Potency result was “inactive”.

In the case of `CC[C@H](CO)NCCN[C@@H](CC)CO`, the Potency entry is “inactive”.

Another experiment has as its system AS120. Described as above. The conditions noted are these: P. falciparum in erythrocytes, SYBR Green DNA, 72 h; series mostly up to 12.8 µM. A digest of the protocol:
as §1
On to `C[C@H](CCC(=O)O)[C@H]1CC[C@@H]2[C@@H]3[C@@H](O)C[C@H]4C[C@@H](O)CC[C@@]4(C)[C@H]3CC[C@@]21C`, for which the Potency result is “inactive”.

Turning to `CN(C/C=C\c1ccccc1)Cc1cccc2ccccc12`, the Potency result is “inactive”.

Regarding `CCN(CCCCOC(=O)c1ccc(OC)c(OC)c1)[C@@H](C)Cc1ccc(OC)cc1`, the Potency result is “inactive”.

As for `C[C@H](C(=O)O)c1cccc(Oc2ccccc2)c1`, the Potency result was “inactive”.

On to `CC1(C)[C@@H](OC(=O)CCC(=O)O)CC[C@@]2(C)[C@H]1CC[C@@]1(C)[C@H]2C(=O)C=C2[C@H]3C[C@](C)(C(=O)O)CC[C@]3(C)CC[C@@]21C`, for which the Potency entry is “inactive”.

Consider `CCOC(=O)O[C@@H](C)OC(=O)[C@@H]1N2C(=O)[C@@H](NC(=O)[C@@H](N)c3ccccc3)[C@H]2SC1(C)C`, for which the Potency result was “inactive”.

`Cc1ccsc1/C=C\C1=NCCCN1C`: the Potency result is “inactive”.

As for `C#C[C@]1(O)CC[C@@H]2[C@H]3CCC4=CCCC[C@@H]4[C@@H]3CC[C@@]21C`, the Potency entry was “inactive”.

`CC[C@H](C)[C@H](N)C1=N[C@H](C(=O)N[C@@H](CC(C)C)C(=O)N[C@@H](CCC(=O)O)C(=O)N[C@@H](C(=O)N[C@H]2CCCCNC(=O)[C@@H](CC(N)=O)NC(=O)[C@@H](CC(=O)O)NC(=O)[C@@H](Cc3cnc[nH]3)NC(=O)[C@@H](Cc3ccccc3)NC(=O)[C@@H]([C@@H](C)CC)NC(=O)[C@@H](CCCN)NC2=O)[C@@H](C)CC)CS1` ({Ileψ(thiazoline)Cys}-LE[d(aIle)]K[dOrn][d(aIle)][dF][dH][dD][dN]; lactam 4-C): the Potency result was “inactive”.

For the molecule `O=C(O)COCCN1CCN([C@@H](c2ccccc2)c2ccc(Cl)cc2)CC1`, the Potency result was “inactive”.

As for `CCN(CC)CCOC(=O)[C@@H](Cc1cccc2ccccc12)C[C@@H]1CCCO1`, the Potency entry is “inactive”.

As to `Clc1ccc([C@H](Cn2ccnc2)OCc2c(Cl)cccc2Cl)c(Cl)c1`, the Potency was 1.26 µM (active).

As to `CC[C@H](CO)NCCN[C@@H](CC)CO`, the Potency entry is “inactive”.

The subject of the next experiment is ATS189. The experiment is described as above. The conditions noted are these: P. falciparum in erythrocytes, SYBR Green DNA, 72 h; series mostly up to 12.8 µM. A digest of the protocol: as §1
As for `C[C@H](CCC(=O)O)[C@H]1CC[C@@H]2[C@@H]3[C@@H](O)C[C@H]4C[C@@H](O)CC[C@@]4(C)[C@H]3CC[C@@]21C`, the Potency entry was “inactive”.

Take `CN(C/C=C\c1ccccc1)Cc1cccc2ccccc12`: the Potency result is “inactive”.

On to `CCN(CCCCOC(=O)c1ccc(OC)c(OC)c1)[C@@H](C)Cc1ccc(OC)cc1`, for which the Potency entry is “inactive”.

As to `C[C@H](C(=O)O)c1cccc(Oc2ccccc2)c1`, the Potency entry is “inactive”.

`CC1(C)[C@@H](OC(=O)CCC(=O)O)CC[C@@]2(C)[C@H]1CC[C@@]1(C)[C@H]2C(=O)C=C2[C@H]3C[C@](C)(C(=O)O)CC[C@]3(C)CC[C@@]21C`: the Potency entry is “inactive”.

Consider `CCOC(=O)O[C@@H](C)OC(=O)[C@@H]1N2C(=O)[C@@H](NC(=O)[C@@H](N)c3ccccc3)[C@H]2SC1(C)C`, for which the Potency entry is “inactive”.

Regarding `Cc1ccsc1/C=C\C1=NCCCN1C`, the Potency result was “inactive”.

Turning to `C#C[C@]1(O)CC[C@@H]2[C@H]3CCC4=CCCC[C@@H]4[C@@H]3CC[C@@]21C`, the Potency entry was “inactive”.

In the case of `CC[C@H](C)[C@H](N)C1=N[C@H](C(=O)N[C@@H](CC(C)C)C(=O)N[C@@H](CCC(=O)O)C(=O)N[C@@H](C(=O)N[C@H]2CCCCNC(=O)[C@@H](CC(N)=O)NC(=O)[C@@H](CC(=O)O)NC(=O)[C@@H](Cc3cnc[nH]3)NC(=O)[C@@H](Cc3ccccc3)NC(=O)[C@@H]([C@@H](C)CC)NC(=O)[C@@H](CCCN)NC2=O)[C@@H](C)CC)CS1` ({Ileψ(thiazoline)Cys}-LE[d(aIle)]K[dOrn][d(aIle)][dF][dH][dD][dN]; lactam 4-C), the Potency entry was “inactive”.

On to `O=C(O)COCCN1CCN([C@@H](c2ccccc2)c2ccc(Cl)cc2)CC1`, for which the Potency entry was “inactive”.

With `CCN(CC)CCOC(=O)[C@@H](Cc1cccc2ccccc12)C[C@@H]1CCCO1`, the Potency entry is “inactive”.

`Clc1ccc([C@H](Cn2ccnc2)OCc2c(Cl)cccc2Cl)c(Cl)c1`: the Potency is 3.98 µM (active).

In the case of `C[C@@H](CNC1CCCCC1)OC(=O)c1ccccc1`, the Potency was 3.16 µM (active).

`CC[C@H](CO)NCCN[C@@H](CC)CO`: the Potency entry was “inactive”.
